The values below come from PubChem BioAssay (Tox21).

The structures appear in SMILES notation. Inconclusive results are not listed. Entries that show only a call come without a potency. Activity calls are given as the source filed them. Calls come from the whole dose curve.
Potency is the fitted concentration of half-maximal effect.

A short description of this experiment: p53 small molecule agonists, cell-based qHTS assay with rat liver microsomes: qHTS cell viability counter screen (AID 1963580). Note: nearly all actives have a fitted effect of over 45% in size. Particulars: p53RE-bla HCT-116 + rat microsomes, ATP viability, 16 h; series mostly up to 66 µM. The source says:
National Center for Advancing Translational Sciences [NCATS]
Division of Preclinical Innovation [DPI]
U.S. Environmental Protection Agency [EPA]
National Institutes of Environmental Health Sciences [NIEHS]
National Toxicology Program [NTP]
U.S. Food and Drug Administration [FDA]
p53, a tumor suppressor protein, is activated following cellular insult, including DNA damage and other cellular stresses. The activation of p53 regulates cell fate by inducing DNA repair, cell cycle arrest, apoptosis, or cellular senescence. The activation of p53, therefore, is a good indicator of DNA damage and other cellular stresses. The CellSensor p53RE-bla HCT-116 cell line contains a stably integrated beta-lactamase reporter gene under control of the p53 response elements. The activation of the reporter gene under culture conditions can be detected by fluorescence intensity. This cell line was used to screen the Tox21 10K compound library in the condition of presence of rat liver microsomes and to identify agonists that activate the p53 signaling pathway after in vitro metabolic activation (Ooka et al., Archive of Toxicology 96:1975-1987, 2022). The cytotoxicity of the Tox21 compound library against the p53 RE-bla HCT-116 cell line was tested in parallel by measuring the intra cellular ATP content in the same wells.
Tox21 Assay Protocol Summary:
The p53RE-bla cells were dispensed at 4,000cells/3ul/well in 1536-well black-clear bottom plates. After the assay plates were incubated at 37 C, 5% CO2 incubator for 5 hours, 23 nL of compounds dissolved in DMSO, positive controls or DMSO only was transferred to the assay plate. Following compound addition, 3 uL of rat liver microsomes (Molecular Toxicology, Boone, NC) at final concentration of 0.5 mg/mL and 1uL of B-Nicotinamide adenine dinucleotide 2'-phosphate (NADPH) at final concentration of 0.5 mg/mL were transferred to the assay plate. The plates were incubated at 37 C for 16 hours. 1 uL of LiveBLAzer detection mixture was added to each well and the plates were incubated at room temperature in the dark for 2 h. Fluorescence intensity at 460 and 530 nm emission and 405 nm excitation were measured by an Envision plate reader. For cell viability readout that measures cytotoxicity, 4 ul/well of CellTiter-Glo reagent was added into the assay plates using a Flying Reagent Dispenser. After 30 min incubation at room temperature, the luminescence intensity in the plates was measured using a ViewLux plate reader.
In general terms: In qHTS, concentration-response curves come from the screen itself.
Consider `CC(C)CC#N`, for which the Potency entry is “inactive”.

Take `CN1CCN(C(=O)O[C@H]2c3nccnc3C(=O)N2c2ccc(Cl)cn2)CC1`: the Potency entry is “inactive”.

On to `CCCCNP(N)(N)=S`, for which the Potency entry is “inactive”.

For `N#CCCl`, the Potency entry is “inactive”.

With `CCOP(=O)(Sc1ccccc1)Sc1ccccc1`, the Potency result was “inactive”.

With `O=[N+]([O-])c1cc(C(F)(F)F)c(Cl)c([N+](=O)[O-])c1Nc1ncc(C(F)(F)F)cc1Cl`, the Potency was 25.7 µM (active).

As for `Cc1nc(N(C)C)nc(OC(=O)N(C)C)c1C`, the Potency entry was “inactive”.

`O=[N+]([O-])c1ccc(Cl)c(Cl)c1Cl`: the Potency result is “inactive”.

Regarding `C=CCc1ccc(OC(=O)Cc2ccccc2)c(OC)c1`, the Potency entry was “inactive”.

For the molecule `O.O.O.O=C([O-])[C@H]([O-])[C@@H]([O-])C(=O)[O-].O=C([O-])[C@H]([O-])[C@@H]([O-])C(=O)[O-].[K+].[K+].[Sb+3].[Sb+3]`, the Potency entry was “inactive”.

In the case of `CCOc1nc(C(Cl)(Cl)Cl)ns1`, the Potency result is “inactive”.

For the molecule `CC(=O)OC(c1ccccc1)C(Cl)(Cl)Cl` (stereo not given), the Potency entry is “inactive”.

As for `CC(C)(C)c1ccc(CSc2cnn(C(C)(C)C)c(=O)c2Cl)cc1`, the Potency entry was “inactive”.

Consider `CNP(=O)(OC)Oc1ccc(C(C)(C)C)cc1Cl` (stereo not given), for which the Potency entry is “inactive”.

On to `[Cl-].[Cl-].[Cl-].[Yb+3]`, for which the Potency entry was “inactive”.

For `ClC1=C(Cl)C2(Cl)C(CBr)CC1(Cl)C2(Cl)Cl` (stereo not given), the Potency entry is “inactive”.

`CC(C)(C)C(O)/C(=C\c1ccc(Cl)cc1Cl)n1cncn1` (stereo not given): the Potency result is “inactive”.

`CCCCC(=O)Cl`: the Potency entry is “inactive”.

For `CC(C)(C)N(NC(=O)c1ccc(Cl)cc1)C(=O)c1ccccc1`, the Potency result is “inactive”.

Regarding `c1ccc2c(c1)CCNC2`, the Potency result is “inactive”.

As for `O=[N+]([O-])c1ccc(Nc2ccccc2)cc1`, the Potency entry is “inactive”.

For `CN1C(=S)CN=C(c2ccccc2)c2cc(Cl)ccc21`, the Potency entry is “inactive”.

For the molecule `O=S(=O)(NS(=O)(=O)C(F)(F)F)C(F)(F)F`, the Potency result is “inactive”.

Regarding `CC(C)(C)OO`, the Potency entry is “inactive”.

As for `CC(Cc1ccc2c(c1)OCO2)NO` (stereo not given), the Potency result is “inactive”.

Consider `CC(CC(C(N)=O)(c1ccccc1)c1ccccc1)N(C)C` (stereo not given), for which the Potency entry is “inactive”.

Turning to `CCCN(CCC)c1c([N+](=O)[O-])cc(S(C)(=O)=O)cc1[N+](=O)[O-]`, the Potency result is “inactive”.

`Oc1ccc([C@H]2CNCc3c2ccc(O)c3O)cc1O`: the Potency entry was “inactive”.

For the molecule `Cc1ccccc1CO[C@@H]1C[C@@]2(C(C)C)CC[C@]1(C)O2`, the Potency entry is “inactive”.

`CC(C)CCCCCCCOP(=O)(Oc1ccccc1)Oc1ccccc1`: the Potency entry was “inactive”.

On to `Clc1cc2c(cc1Cl)Oc1cc(Cl)c(Cl)cc1O2`, for which the activity change, negative = cytotoxicity is 0.149% [at 0.249 µM] (inactive).

Take `CC(C)(Cl)[N+](=O)[O-]`: the Potency result is “inactive”.

Consider `CCCCCCCCCCCCCCC(Br)C(=O)O` (stereo not given), for which the Potency entry was “inactive”.

As for `Cc1c(COC(=O)[C@@H]2[C@H](/C=C(\Cl)C(F)(F)F)C2(C)C)cccc1-c1ccccc1`, the Potency entry was “inactive”.

As to `COc1cc(CC(C)N)cc(OC)c1OC` (stereo not given), the Potency result was “inactive”.

As to `O=C(Nc1ccccc1-c1ccc(Cl)cc1)c1cccnc1Cl`, the Potency entry is “inactive”.

With `[As]#[In]`, the Potency result is “inactive”.

In the case of `O=C(O)C(F)(F)C(F)(F)C(F)(F)C(F)(F)C(F)(F)C(F)(F)C(F)(F)C(F)(F)C(F)(F)F`, the Potency entry was “inactive”.

As to `CSSC`, the Potency result was “inactive”.

For `CC(C)[C@]12CC(=O)[C@H](C)[C@H]1C2`, the Potency entry was “inactive”.
